# HCV inh: blocks hepatitis C virus. Huh7.5.1 HCVcc-Cre infection, luciferase reporter, 44 h. Potency, µM (top dose mostly 41.8 µM), most hits filed as inhibitors. 340,000 tested, 3.4% active. AID 651820
#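 Antiviral activity was scored by luciferase reporter output from cells infected with HCVcc-Cre (~0.5 moi) in presence of compound, 44 h infection period, cells seeded 1,000/well 4 h prior.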
# HCMV antiviral: inhibitors of human cytomegalovirus; HFF cells, HCMV-luciferase reporter, 72 h; stronger effect = lower value; activity change, negative = inhibition, % at 57.5 µM; 410,000 tested, 4.5% active; AID 1259415; in the data active means activity change below about -60%; inconclusive means no clear call, values can overlap the other calls; inactive means above about -39%
#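 After 16 h attachment at 37C, HFF cells received test compound and HCMV-luciferase (1 PFU/cell); reporter luminescence read 72 h later, data normalized against buffer-only and known inhibitor Salinomycin.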
# AmpC no deterg: blocks E. coli AmpC beta-lactamase in detergent-free assay; 330,000 tested, 0.52% active; P00811; AmpC nitrocefin hydrolysis, absorbance 480 nm, 0.0001% Triton; Potency, µM (series often up to 57.1 µM), most hits filed as inhibitors; further: nearly all actives have a fitted effect of over 20% in size
# Target sequence (P00811 whole entry, looked up): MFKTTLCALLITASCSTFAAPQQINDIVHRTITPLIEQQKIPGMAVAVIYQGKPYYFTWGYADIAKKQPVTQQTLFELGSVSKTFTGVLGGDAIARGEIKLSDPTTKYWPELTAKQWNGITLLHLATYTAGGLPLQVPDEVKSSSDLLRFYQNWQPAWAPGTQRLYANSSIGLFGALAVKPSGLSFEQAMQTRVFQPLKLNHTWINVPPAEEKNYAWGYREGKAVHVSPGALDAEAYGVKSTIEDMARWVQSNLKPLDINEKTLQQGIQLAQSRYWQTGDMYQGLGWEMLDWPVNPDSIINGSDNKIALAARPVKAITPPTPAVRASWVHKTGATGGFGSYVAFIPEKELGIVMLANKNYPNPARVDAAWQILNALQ
#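 20 mM phosphate pH 7.0 + 0.01% (detergent screen) or 0.0001% Triton X-100; 5.3 nM AmpC reagent; cpd preinc 15 min RT; nitrocefin (800 uM stock) to start; A480 q20 s × 4 min; Activity was normalised to no-enzyme and no-compound control wells.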
# FMDV inh: foot and mouth disease virus antiviral activity; FMDV antiviral cell-based qHTS; Potency, µM (doses to about 57.9 µM), hits mostly inhibitors; AID 1159524; 410,000 tested, 1.2% active; calls by dose curve; tested in HEK293T cells; further: read-out not given here; nearly all actives have a fitted effect of over 45% in size
# AmpC inh detg: AmpC beta-lactamase inhibition with detergent present; P00811; AmpC hydrolysis of nitrocefin, absorbance 480 nm, 0.01% Triton; Potency, µM (top dose mostly 114 µM), hits mostly inhibitors; 370,000 tested, 0.041% active; AID 485294; further: nearly all actives have a fitted effect of over 25% in size
#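 AmpC (5.3 nM in the dispensed reagent) in 20 mM phosphate pH 7.0 with 0.01% (detergent screen) or 0.0001% Triton X-100 was preincubated with compounds for 15 min at room temperature. Nitrocefin was then added from an 800 uM solution, and hydrolysis was followed at 480 nm.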
# A number is an active result; i = inactive; ? = inconclusive; nt = not tested or not shown; ! = not active in a repeat; [ ] = another dose, or the depositor's remark. Hits are enriched below; roughly 7.3% of the tested compounds scored in any of these assays. Unless noted, the call rests on the fitted dose curve; in most records, active means well fitted curve in the direction sought with a large enough effect; inconclusive means small, poorly fitted or top-dose-only effect, or another doubt; inactive means no such curve, though single readings can be large; an effect the other way counts as inactive or inconclusive.
SMILES,HCV inh,HCMV antiviral,AmpC no deterg,FMDV inh,AmpC inh detg
Cc1ccc(C(=O)CC2(O)C(=O)N(Cc3ccccc3)c3ccc(Br)cc32)cc1 (stereo not drawn),nt,i,nt,i,i
CCCN(CCC)C(=O)CCSCCC(=O)N(CCC)CCC,i,-102.4,i,i,i
Cc1nc(SCC(=O)Nc2ccc(S(=O)(=O)N3CCOCC3)cc2)c2c(C)c(C)sc2n1,7.1µM,i,i,i,nt
COc1ccc(C(=O)Nc2ccccc2-c2nnn(CC(=O)Nc3ccc4c(c3)OCCO4)n2)cc1,i,-63,i,i,i
Cn1c(O)c(/C=C2\N=c3ccccc3=C2CCNC(=S)NC2CC2)c(=O)n(C)c1=O,i,i,i,12.6µM,i
COc1ccc(C(=O)CSc2nc(C(C)(C)C)nc3ccccc23)cc1,3.98µM,?,i,?,i
CC1=Nc2nc(N3CCCCCC3)c(C#N)c3c4c(nc(c23)N1)N(c1ccc2ccccc2c1)C(=O)C4,i,nt,nt,i,nt
Cc1cc(-c2ccc(NS(=O)(=O)c3ccccc3)c(C)c2)ccc1NS(=O)(=O)c1ccccc1,8.91µM,i,nt,i,nt
CNc1ccc(Br)cc(C(=O)/C=C/c2cccc(OC)c2)c1=O,11µM,-85,i,?,i
O=C(OCC1OC2C(Oc3nc(=O)ccn32)C1O)c1ccccc1 (stereo not drawn),i,i,i,i,i
O=C1/C(=C\c2cccc([N+](=O)[O-])c2O)SC(=S)N1Cc1ccccc1,i,-64,i,?,i
Cc1nn(Cc2ccc(Cl)cc2)c(C)c1NC(=O)Cn1nc([N+](=O)[O-])c(Cl)c1C,3.16µM,i,i,i,i
CCOC(=O)COc1ccccc1/C=C\[N+](=O)[O-],?,nt,i,14µM,?
CCN(C(=O)C(=O)c1c[nH]c2ccccc12)c1ccccc1,i,i,i,i,i
CC(C)c1c(C(=O)N2CCN(CCO)CC2)cnn1-c1nccc(-c2cccs2)n1,nt,nt,nt,i,nt
COc1ccc(-c2cc(C)no2)cc1S(=O)(=O)N(C)c1cccc(C)c1,?,i,i,i,i
CC(C)c1nc(N2CCOCC2)c(C#N)c2c1CCCC2,7.1µM,?,i,?,i
Cc1ccc(C2CC(C(F)(F)F)n3nc(C(=O)NCc4c(C)nn(C)c4C)c(Cl)c3N2)cc1 (stereo not drawn),8.9µM,?,i,25µM,i
O=C(c1ccc(COc2ccc(Br)cc2)o1)N1N=C(C(F)F)CC1(O)C(F)F (stereo not drawn),?,i,i,25.1µM,i
O=C(c1ccco1)N1CCN(c2ccnc3cc(Cl)ccc23)CC1,i,?,i,?,i
O=C(Cc1ccccc1F)Nc1nc(-c2ccc(F)cc2)cs1,i,i,i,i,i
Cc1cc(C)c(C)c(S(=O)(=O)N2CCN(c3ncnc4ccccc34)CC2)c1C,2.5µM,?,i,16µM,i
O=C(CN1C(=O)CSc2ccc(S(=O)(=O)N3CCCC3)cc21)NCc1ccccc1Cl,nt,i,nt,i,i
Cc1cccc(NCCC(=O)c2ccc([N+](=O)[O-])cc2)c1C,i,i,i,i,i
CCc1noc(C)c1C(=O)N(CC)CC(=O)Nc1cc(Cl)ccc1C,i,i,i,i,i
SMILES,HCV inh,HCMV antiviral,AmpC no deterg,FMDV inh,AmpC inh detg
Cc1cccc(C(=O)N2CCn3c(nnc3C(=O)NC(C)C)C2)c1C,nt,i,nt,nt,nt
O=C1/C(=C\c2cc(Br)cc(Br)c2O)SC(=S)N1Cc1ccccc1,?,nt,i,?,i
Cc1cccc(C(=O)N[C@H](C(=O)Nc2nc3ccccc3[nH]2)C(C)C)c1,i,-81.4,i,i,i
COCCn1c(C)cc(C(=O)CSc2nc3ccccc3c(=O)n2Cc2ccco2)c1C,?,-69.5,i,i,i
CCCS(=O)(=O)NCCc1sc2nc(-c3ccc(F)cc3)nn2c1C,nt,-70.6,nt,i,i
Cc1nc(N2CCN(S(=O)(=O)c3ccc(Br)cc3)CC2)c2c(C)c(C)sc2n1,?,-62.8,i,?,i
COCCCNc1ncnc2ccc(C)cc12,?,-62.6,i,i,?
COc1ccc(N2CC(C(=O)NCCc3ccc(Cl)cc3)CC2=O)c(OC)c1 (stereo not drawn),?,i,i,i,i
O=C(CSc1nnnn1C1CCCC1)Nc1cccc(NC(=O)c2ccco2)c1,i,-70,i,nt,?
O=c1cc(CSc2ccc(Cl)cc2)nc(-c2ccccc2)[nH]1,i,i,i,i,?
COC(=O)c1cn(NC(=O)C2CCC(C)CC2)c(=O)c2ccccc12 (stereo not drawn),i,i,i,i,i
COc1ccc(-n2ncc3c(=O)n(CC(=O)Nc4ccc5c(c4)OCCO5)cnc32)cc1,i,-60,i,i,i
COc1cc2ccccc2ccc1=NO,?,-68,nt,i,nt
CC(=O)c1ccc(NC(=O)CN2C(=O)c3cccnc3Sc3ccccc32)cc1,nt,i,nt,i,i
CC(=O)c1ccc(Nc2nc(-c3ccccc3)nc3ccccc23)cc1,?,i,nt,i,nt
Cc1ccccc1C(=O)N1CCN(c2ccc(NC(=O)c3ccco3)cc2Cl)CC1,11µM,i,i,?,?
COc1ccc(NC(=O)C2CCCN(S(=O)(=O)c3ccccc3)C2)c(OC)c1 (stereo not drawn),?,i,i,i,?
CCCCCC1C(=O)O[C@H](C)[C@@H](NC(=O)c2cccc(NC=O)c2O)C(=O)OC(C)C1OC(=O)CC(C)C (stereo partly drawn),nt,nt,nt,40µM,nt
O=C1NC[C@@H](Cc2cccc3ccccc23)N(CC2CCCCC2)C1=O,i,i,i,i,i
O=C(Cn1ccc2cc(S(=O)(=O)N3CCCCC3)ccc21)NCCc1ccc(Cl)cc1,nt,i,nt,i,i
COc1cc(NC(=O)c2cc(C(C)C)on2)c(OC)cc1Cl,11µM,i,i,i,i
Cc1nc(-c2ccccc2)nc2n[nH]c(N)c12,i,i,nt,i,nt
Cc1ncc2c(c1CNC(=O)c1ccc3c(c1)OCO3)CCN(C(=O)c1scc3c1CCCC3)C2,nt,nt,nt,i,nt
O=C(NC1CCCC1)C1C(c2ccccc2)=Nc2ccccc2N1C(=O)c1ccc(C(F)(F)F)cc1 (stereo not drawn),nt,-83,nt,i,nt
Cc1ccc(-c2c[nH]c(=S)n2-c2ccccc2)cc1,i,i,i,i,i
CCc1ccc(NC(=O)NCC2CCN(Cc3cccc(Cl)c3)CC2)cc1,?,i,i,i,i
CNC(=S)NC1CC2CCCC(C1)N2Cc1ccco1 (stereo not drawn),i,i,i,nt,i
CCCCC[C@@H](C)N1C[C@@H](COCc2ccccc2)Oc2cc(N3CC[C@H](N(C)C)C3)ccc2S1(=O)=O,nt,-63,nt,i,nt

# Screening data (PubChem BioAssay)
